PubChem BioAssay (Tox21)
Activity calls are given as the source filed them. Calls follow the shape of the dose curve; as a rule, active = well fitted curve in the direction sought with a large enough effect in the signal ratio in the repeat runs (not every such curve was filed as active); inconclusive = weak or mixed curves, or effect the other way; inactive = no such curve, though single readings can be large or run the other way; the % refers to the signal ratio.

The molecules below were run against Estrogen receptor (Homo sapiens) (UniProt P03372) (assay: qHTS assay to identify small molecule antagonists of the estrogen receptor alpha (ER-alpha) signaling pathway (AID 743069)). Conditions: HEK293 ER-alpha-UAS-bla, beta-lactamase ratio, antagonist mode; series mostly up to 69.4 µM; activity, negative = inhibition: at the top concentration.
Excerpt: National Center for Advancing Translational Sciences [NCATS]
NIH Chemical Genomics Center [NCGC]
U.S. Environmental Protection Agency [EPA]
National Institutes of Environmental Health Sciences [NIEHS]
National Toxicology Program [NTP]
U.S. Food and Drug Administration [FDA]
Estrogen receptor (ER), a nuclear hormone receptor, plays an important role in development, metabolic homeostasis and reproduction. Two subtypes of ER, ER-alpha and ER-beta have similar expression patterns with some uniqueness in both types. Endocrine disrupting chemicals (EDCs) and their interactions with steroid hormone receptors like ER causes disruption of normal endocrine function. To identify the compounds that inhibit ER signaling, an ER-alpha-UAS-bla GripTiteTM cell line (Invitrogen, Carlsbad, CA, USA) containing a beta-lactamase reporter gene under the control of an Upstream Activator Sequence (UAS) stably integrated into HEK293 cells was used to screen the Tox21 10K compound library.
Tox21 Assay Protocol Summary:
ER-alpha-bla cells were cultured in assay medium containing 2% charcoal stripped FBS overnight in the culture flasks before the assay was performed. The cells were dispensed at 5,000 cells/5 uL of assay medium per well into black wall/clear-bottom 1536-well plates using a Multidrop Combi (ThermoFisher Scientific, Waltham, MA) dispenser. After the assay plates were incubated at a 37C and 5% CO2 for 4 hr, 23 nL of compounds dissolved in DMSO, positive controls or DMSO only was transferred to the assay plate by a Pintool station (Kalypsys, San Diego, CA), followed by addition of 1 uL of 17beta-estradiol in assay medium using a Flying Reagent Dispenser (Aurora Discovery, San Diego, CA). The plates were incubated at 37C and 5% CO2 for 18 hr. Then 1 uL of LiveBLAzerTM B/G FRET substrate was added using a Flying Reagent Dispenser, the plates were incubated at room temperature for 2 hours, and fluorescence intensity was measured by an Envision plate reader (PerkinElmer, Shelton, CT).
% is scaled to controls: 0 for no effect and ±100 for the full control effect; potency is read from the fitted curve at half-maximal effect.

Estrogen receptor (Homo sapiens), sequence (P03372 whole entry, looked up): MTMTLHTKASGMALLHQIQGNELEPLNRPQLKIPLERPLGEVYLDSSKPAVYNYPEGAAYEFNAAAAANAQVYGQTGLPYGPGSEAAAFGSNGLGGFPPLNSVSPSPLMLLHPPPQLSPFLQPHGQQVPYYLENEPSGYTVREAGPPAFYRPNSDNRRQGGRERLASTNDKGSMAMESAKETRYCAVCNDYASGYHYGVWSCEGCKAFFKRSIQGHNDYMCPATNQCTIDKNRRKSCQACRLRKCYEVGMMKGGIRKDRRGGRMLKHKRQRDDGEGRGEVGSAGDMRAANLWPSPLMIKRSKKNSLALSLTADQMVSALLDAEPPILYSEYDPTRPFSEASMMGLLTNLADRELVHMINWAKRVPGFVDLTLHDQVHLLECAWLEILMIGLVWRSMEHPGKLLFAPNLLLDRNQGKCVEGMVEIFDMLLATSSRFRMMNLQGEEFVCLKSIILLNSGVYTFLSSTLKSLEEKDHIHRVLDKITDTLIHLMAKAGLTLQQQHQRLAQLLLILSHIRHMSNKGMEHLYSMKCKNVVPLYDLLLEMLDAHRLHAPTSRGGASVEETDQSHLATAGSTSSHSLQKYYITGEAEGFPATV

SMILES	activity, negative = inhibition	Potency
CC(C)=CCCC(C)C=O (stereo not given)	12.8% (inactive)	–
Cc1nc2sccn2c(=O)c1CCN1CCC(=C(c2ccc(F)cc2)c2ccc(F)cc2)CC1	-22.6% (inactive)	–
CC(CCl)OC(C)CCl (stereo not given)	5.61% (inactive)	–
CCOC(=O)CC(O)(CC(=O)OCC)C(=O)OCC	-8.57% (inactive)	–
Clc1nc2ccccc2nc1Cl	29.1% [at 79.1 µM] (inactive)	–
CC1(C)CC(O)CC(C)(C)N1[O]	-2.76% (inactive)	–
CCCCOC(=O)CC#N	7.33% [at 79.1 µM] (inactive)	–
CC(C)=CCC[C@H](C)CCO	-43.4% (inactive)	–
S=c1[nH][nH]c(=S)s1	21.3% (inactive)	–
Clc1cccc(C(c2ccc3nc[nH]c3c2)n2ccnc2)c1 (stereo not given)	-29.3% (inactive)	–
O=C(O)c1cccc(C(=O)O)c1C(=O)O	-5.39% [at 79.1 µM] (inactive)	–
O=C1c2ccccc2C(=O)C1c1ccc2ccccc2n1	-7.9% (inactive)	–
CC(C)CC(C)(C)C	-8.39% [at 79.1 µM] (inactive)	–
O=C(c1ccc(Cl)cc1)c1ccc(Cl)cc1	6.7% (inactive)	–
C=CC(=O)NC(C)(C)C	5.68% (inactive)	–
CCCc1ccc(OC)cc1	3.43% [at 79.1 µM] (inactive)	–
Oc1ccc(Oc2ccccc2)cc1	6.38% (inactive)	–
CCCC1CCCC(=O)O1 (stereo not given)	17.4% (inactive)	–
Oc1ccc(CCNCCCCCCNCCc2ccccc2)cc1O	-12.7% (inactive)	–
N#C[C@@H]1CC(F)(F)CN1C(=O)CNC1CC2CCC(C1)N2c1ncccn1 (stereo not given in full)	48.2% (inactive)	–

SMILES	activity, negative = inhibition	Potency
Cc1cc(N)n(-c2ccccc2)n1	-2.56% (inactive)	–
CCCCCO	3.4% (inactive)	–
O=C(O)c1ccc(O)c(O)c1	-13.9% (inactive)	–
CCCOC(C)=O	12% (inactive)	–
COC(=O)Cc1cccc2ccccc12	20.1% (inactive)	–
Cc1ccccc1CCO	8.14% (inactive)	–
CC[C@H](NC(C)C)[C@H](O)c1ccc(O)c2[nH]c(=O)ccc12	8.88% (inactive)	–
CC(C)C[C@H](NC(=O)[C@H](Cc1ccccc1)NC(=O)c1cnccn1)B(O)O	–	67.4 nM [inconclusive] (active)
C1=COCCC1	12.2% (inactive)	–
CCCCCCCCCCCCSC#N	-32.8% (inactive)	–
O=C(OCCCCCOC(=O)c1ccccc1)c1ccccc1	8.55% (inactive)	–
O=C1CCCN1CCO	-7.59% (inactive)	–
CC(C)=CCC/C(C)=C/C=N/O	-1.72% (inactive)	–
c1ccc(-c2ccc(-c3ccccc3)cc2)cc1	-3.79% [at 32.6 µM] (inactive)	–
COc1cc(CNC(=O)CCCC/C=C/C(C)C)ccc1O	14% (inactive)	–
O=C(O)c1ccc2cc(O)ccc2c1	-47.2% (inactive)	–
O=C(Cl)c1ccc(F)c(Cl)c1	-5.86% (inactive)	–
COC(=O)c1cc(Cl)ccc1[N+](=O)[O-]	-16.2% (inactive)	–
CCCC1CCOC(C)S1 (stereo not given)	-14.9% (inactive)	–
NC(=O)c1cc[n+](CC2=C(C(=O)[O-])N3C(=O)[C@@H](NC(=O)Cc4cccs4)[C@H]3SC2)cc1	5.77% [at 32.6 µM] (inactive)	–
